# In publication PMC7862700, “An all-to-all approach to the identification of sequence-specific readers for epigenetic DNA modifications on cytosine”:
# How the values were obtained:
# Assay in all cases: DAPPL (digital affinity profiling via proximity ligation, sequencing); 10 mM Tris-HCl pH 7.5, 50 mM NaCl, 1 mM DTT, 4% glycerol, room temperature, 30 min; GST-TFs on glutathione beads, 16-mer random dsDNA library, 0.1% formaldehyde crosslink after washing; high values mean tight binding
# FEV = target: T1, FEV (Homo sapiens, UniProt Q99581 1-238); settings: protein: recombinant; tags: N-terminal GST; dsDNA, one strand shown
# T1 sequence: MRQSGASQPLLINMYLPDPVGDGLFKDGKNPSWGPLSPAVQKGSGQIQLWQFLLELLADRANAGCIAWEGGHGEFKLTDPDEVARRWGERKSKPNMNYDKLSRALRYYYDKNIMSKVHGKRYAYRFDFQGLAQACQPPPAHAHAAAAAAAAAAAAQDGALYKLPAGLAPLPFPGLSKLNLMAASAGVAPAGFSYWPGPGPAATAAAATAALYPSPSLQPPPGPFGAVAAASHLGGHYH
# Outline: (§1)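 Beads coated with glutathione captured GST-fused human transcription factors that had been expressed in yeast, and the factors were then given DNA barcodes and pooled with a tag-only sample. The pools were incubated with 200 nmole of a random double-stranded 16-mer DNA library in Tris/NaCl/DTT/glycerol buffer for 30 min at room temperature, washed, crosslinked with 0.1% formaldehyde and proximity-ligated with BsaI/T4 ligase at 37 °C for 1 h. PCR amplification and Illumina NextSeq500 sequencing came last. Binding signal is each hexamer's read frequency for a factor divided by its frequency for the tag-only sample.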
# ETV5 = ETV5 (Homo sapiens, UniProt P41161 1-510); settings: protein: recombinant; tags: N-terminal GST; dsDNA, one strand shown
# Chain of ETV5 (P41161 whole entry): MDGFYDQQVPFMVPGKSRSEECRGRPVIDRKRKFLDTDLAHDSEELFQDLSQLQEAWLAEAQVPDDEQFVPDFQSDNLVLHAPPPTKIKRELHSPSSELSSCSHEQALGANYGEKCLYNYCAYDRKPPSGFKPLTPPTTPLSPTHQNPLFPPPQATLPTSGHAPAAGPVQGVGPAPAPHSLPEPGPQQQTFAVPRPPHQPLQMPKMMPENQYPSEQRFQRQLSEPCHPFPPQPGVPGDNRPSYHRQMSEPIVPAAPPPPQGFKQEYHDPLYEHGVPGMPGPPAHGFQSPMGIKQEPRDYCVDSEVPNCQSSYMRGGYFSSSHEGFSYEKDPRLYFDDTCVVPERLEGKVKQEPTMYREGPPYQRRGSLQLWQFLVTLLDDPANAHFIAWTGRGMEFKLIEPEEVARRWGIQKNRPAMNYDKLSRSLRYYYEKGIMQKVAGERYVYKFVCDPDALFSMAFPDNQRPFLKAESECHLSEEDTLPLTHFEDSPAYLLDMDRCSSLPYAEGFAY
# Outline: as §1
# HSF1 = HSF1 (Homo sapiens, UniProt Q00613 1-529); settings: protein: recombinant; tags: N-terminal GST; chain copies: 3; dsDNA, one strand shown
# Chain of HSF1 (Q00613 whole entry): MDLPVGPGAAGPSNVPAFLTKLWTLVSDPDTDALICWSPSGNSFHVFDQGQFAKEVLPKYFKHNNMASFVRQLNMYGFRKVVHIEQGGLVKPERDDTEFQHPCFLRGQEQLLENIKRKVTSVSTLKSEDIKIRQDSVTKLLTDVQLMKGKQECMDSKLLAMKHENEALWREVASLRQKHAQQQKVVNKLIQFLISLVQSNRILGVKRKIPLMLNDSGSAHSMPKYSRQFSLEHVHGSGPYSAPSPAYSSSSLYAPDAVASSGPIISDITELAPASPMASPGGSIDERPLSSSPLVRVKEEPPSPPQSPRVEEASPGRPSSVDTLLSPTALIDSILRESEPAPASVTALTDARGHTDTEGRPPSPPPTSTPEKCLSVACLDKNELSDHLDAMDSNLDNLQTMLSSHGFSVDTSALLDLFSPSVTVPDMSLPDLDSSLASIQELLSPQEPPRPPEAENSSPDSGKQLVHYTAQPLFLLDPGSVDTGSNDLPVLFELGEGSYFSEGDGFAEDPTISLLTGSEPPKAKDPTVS
# Outline: as §1
# SPIC = target: T2, SPIC (Homo sapiens, UniProt Q8N5J4 1-248); settings: protein: recombinant; tags: N-terminal GST; dsDNA, one strand shown
# T2 sequence: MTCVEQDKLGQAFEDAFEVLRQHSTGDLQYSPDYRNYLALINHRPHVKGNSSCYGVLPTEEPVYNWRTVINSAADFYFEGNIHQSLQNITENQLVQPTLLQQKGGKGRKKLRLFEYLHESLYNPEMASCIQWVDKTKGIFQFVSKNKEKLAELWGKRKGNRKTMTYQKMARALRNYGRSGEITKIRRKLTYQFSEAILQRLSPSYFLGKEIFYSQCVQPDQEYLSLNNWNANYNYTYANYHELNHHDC
# Outline: as §1
# ELF4 = ELF4 (Homo sapiens, UniProt Q99607 1-663); settings: protein: recombinant; tags: N-terminal GST; dsDNA, one strand shown
# Chain of ELF4 (Q99607 whole entry): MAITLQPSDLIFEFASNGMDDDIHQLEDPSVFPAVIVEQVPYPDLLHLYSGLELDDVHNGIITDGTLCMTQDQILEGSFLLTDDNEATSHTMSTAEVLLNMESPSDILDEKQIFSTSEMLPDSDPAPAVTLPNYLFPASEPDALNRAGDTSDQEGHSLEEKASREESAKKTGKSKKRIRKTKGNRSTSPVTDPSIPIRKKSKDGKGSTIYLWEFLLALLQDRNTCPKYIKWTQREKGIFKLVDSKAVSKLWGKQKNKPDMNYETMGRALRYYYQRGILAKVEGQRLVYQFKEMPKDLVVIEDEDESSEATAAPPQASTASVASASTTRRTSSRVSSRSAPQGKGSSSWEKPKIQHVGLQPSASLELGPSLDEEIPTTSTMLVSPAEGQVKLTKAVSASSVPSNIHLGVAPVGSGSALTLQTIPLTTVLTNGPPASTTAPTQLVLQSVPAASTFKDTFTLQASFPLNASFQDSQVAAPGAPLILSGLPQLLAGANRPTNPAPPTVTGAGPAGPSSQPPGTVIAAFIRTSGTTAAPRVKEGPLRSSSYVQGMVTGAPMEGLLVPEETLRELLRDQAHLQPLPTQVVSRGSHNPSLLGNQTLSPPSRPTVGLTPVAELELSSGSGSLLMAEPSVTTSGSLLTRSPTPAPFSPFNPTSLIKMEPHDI
# Outline: as §1
# ELK4 = target: T3, ELK4 (Homo sapiens, UniProt P28324-2 1-405); settings: protein: recombinant; tags: N-terminal GST; dsDNA, one strand shown
# T3 sequence: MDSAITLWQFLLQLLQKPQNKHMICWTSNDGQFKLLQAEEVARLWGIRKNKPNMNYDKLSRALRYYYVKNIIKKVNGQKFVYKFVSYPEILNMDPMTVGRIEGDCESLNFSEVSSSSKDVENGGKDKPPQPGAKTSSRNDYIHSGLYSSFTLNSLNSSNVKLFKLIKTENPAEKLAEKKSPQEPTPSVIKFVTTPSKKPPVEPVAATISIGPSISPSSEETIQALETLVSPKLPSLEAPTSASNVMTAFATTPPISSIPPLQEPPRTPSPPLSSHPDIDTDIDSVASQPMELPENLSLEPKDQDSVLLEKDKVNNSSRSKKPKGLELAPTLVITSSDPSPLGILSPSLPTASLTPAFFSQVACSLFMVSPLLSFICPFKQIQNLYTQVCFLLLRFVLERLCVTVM
# Outline: as §1
# ETV2 = target: T4, ETV2 (Homo sapiens, UniProt O00321 1-342); settings: protein: recombinant; tags: N-terminal GST; dsDNA, one strand shown
# T4 sequence: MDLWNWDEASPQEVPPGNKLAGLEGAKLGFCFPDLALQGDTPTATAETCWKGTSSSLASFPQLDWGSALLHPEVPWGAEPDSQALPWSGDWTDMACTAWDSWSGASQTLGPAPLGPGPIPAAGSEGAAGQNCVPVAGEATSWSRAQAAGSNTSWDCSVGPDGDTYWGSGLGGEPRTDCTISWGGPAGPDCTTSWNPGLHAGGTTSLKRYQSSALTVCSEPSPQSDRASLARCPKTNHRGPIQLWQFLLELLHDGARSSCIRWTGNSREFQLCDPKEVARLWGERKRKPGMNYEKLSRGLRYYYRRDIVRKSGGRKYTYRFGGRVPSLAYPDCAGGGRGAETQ
# Outline: as §1
# ELF3 = target: T5, ELF3 (Homo sapiens, UniProt P78545 1-371); settings: protein: recombinant; tags: N-terminal GST; dsDNA, one strand shown
# T5 sequence: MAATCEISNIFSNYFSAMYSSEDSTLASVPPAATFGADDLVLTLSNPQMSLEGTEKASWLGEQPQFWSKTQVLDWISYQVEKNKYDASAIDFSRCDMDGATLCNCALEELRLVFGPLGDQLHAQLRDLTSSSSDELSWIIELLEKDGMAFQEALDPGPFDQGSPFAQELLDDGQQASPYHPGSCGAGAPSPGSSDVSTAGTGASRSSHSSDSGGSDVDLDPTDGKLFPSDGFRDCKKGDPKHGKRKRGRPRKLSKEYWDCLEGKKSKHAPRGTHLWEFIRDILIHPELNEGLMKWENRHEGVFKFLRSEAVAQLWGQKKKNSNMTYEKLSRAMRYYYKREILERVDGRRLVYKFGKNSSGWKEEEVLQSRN
# Outline: as §1
# CRX = CRX (Homo sapiens, UniProt O43186 1-299); settings: protein: recombinant; tags: N-terminal GST; dsDNA, one strand shown
# Chain of CRX (O43186 whole entry): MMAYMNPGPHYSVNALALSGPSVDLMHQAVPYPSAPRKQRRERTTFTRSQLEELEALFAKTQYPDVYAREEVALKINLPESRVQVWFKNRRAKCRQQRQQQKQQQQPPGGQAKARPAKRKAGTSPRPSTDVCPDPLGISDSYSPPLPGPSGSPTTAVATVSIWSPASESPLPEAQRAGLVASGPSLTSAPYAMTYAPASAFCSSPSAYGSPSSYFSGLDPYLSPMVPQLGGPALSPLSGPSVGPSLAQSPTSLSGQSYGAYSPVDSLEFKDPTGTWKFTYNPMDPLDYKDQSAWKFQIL
# Outline: as §1
# ETV1 = ETV1 (Homo sapiens, UniProt P50549 1-477); settings: protein: recombinant; tags: N-terminal GST; dsDNA, one strand shown
# Chain of ETV1 (P50549 whole entry): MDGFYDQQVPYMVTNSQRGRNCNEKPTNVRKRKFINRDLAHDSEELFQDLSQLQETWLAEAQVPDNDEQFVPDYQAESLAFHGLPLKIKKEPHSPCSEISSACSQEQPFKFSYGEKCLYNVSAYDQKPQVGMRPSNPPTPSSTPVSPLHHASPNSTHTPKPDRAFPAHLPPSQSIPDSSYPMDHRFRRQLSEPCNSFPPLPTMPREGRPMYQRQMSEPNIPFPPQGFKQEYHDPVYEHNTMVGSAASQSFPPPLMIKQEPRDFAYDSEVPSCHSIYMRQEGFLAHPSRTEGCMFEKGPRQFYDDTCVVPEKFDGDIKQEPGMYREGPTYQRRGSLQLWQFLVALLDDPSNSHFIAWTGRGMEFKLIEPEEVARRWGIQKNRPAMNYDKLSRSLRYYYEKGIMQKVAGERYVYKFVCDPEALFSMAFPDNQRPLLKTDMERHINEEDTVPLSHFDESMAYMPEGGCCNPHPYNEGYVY
# Outline: as §1
sequence,measurement,setting,value
CCGTCT,binding signal,FEV,"1.3 fold enrichment (6-mer frequency, TF over GST control)"
same,binding signal,ETV5,"1.36 fold enrichment (6-mer frequency, TF over GST control)"
same,binding signal,HSF1,"1.29 fold enrichment (6-mer frequency, TF over GST control)"
same,binding signal,SPIC,"1.45 fold enrichment (6-mer frequency, TF over GST control)"
same,binding signal,ELF4,"1.37 fold enrichment (6-mer frequency, TF over GST control)"
same,binding signal,ELK4,"1.4 fold enrichment (6-mer frequency, TF over GST control)"
same,binding signal,ETV2,"1.32 fold enrichment (6-mer frequency, TF over GST control)"
same,binding signal,ELF3,"1.25 fold enrichment (6-mer frequency, TF over GST control)"
same,binding signal,CRX,"1.26 fold enrichment (6-mer frequency, TF over GST control)"
same,binding signal,ETV1,"1.38 fold enrichment (6-mer frequency, TF over GST control)"
